In PubChem BioAssay (EPA / NIEHS):
Records with an inconclusive call do not appear. Activity calls are given as the source filed them. The calls were made as follows, unless noted: active = hit-call score of the fitted dose curve at least 0.9, where 1 is the maximum; inactive = score below 0.9.

Experiments:
PGR (gene 5241) [1] = target: PGR (gene 5241) (UniProt P06401); experiment: TOX21_PR_BLA_Followup_Agonist_ratio: Tox21 HEK293 Progesterone Receptor (PR) Agonism Beta-lactamase Follow-Up Assay, Ratio (AID 2283933; active = hit-call score of the fitted dose curve at least 0.9, where 1 is the maximum)
Method in brief: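 HEK293T PR-UAS-bla, 2% CS-FBS; 6 hr preincubation, cpd/DMSO pinned, 16 hr 37C/5% CO2; LiveBLAzer B/G 2 hr RT; FRET ch2/ch1 ratio, agonist direction vs DMSO. Viability by CellTiter-Glo in same wells.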

PGR (gene 5241) [2] = target: PGR (gene 5241) (UniProt P06401); experiment: TOX21_PR_BLA_Followup_Antagonist_ratio: Tox21 HEK293 Progesterone Receptor (PR) Antagonism Beta-lactamase Follow-Up Assay, Ratio (AID 2283934; active = hit-call score of the fitted dose curve at least 0.9, where 1 is the maximum)
Method in brief: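 HEK293T PR-UAS-bla, 2% CS-FBS; 6 hr plating, then cpd + R5020 (1 nM final), 16 hr 37C/5% CO2. B/G FRET substrate 2 h RT. Ratio ch2/ch1 vs DMSO; CellTiter-Glo viability multiplexed, autofluorescence checked.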

[3] = TOX21_PR_BLA_Followup_Agonist_viability: Viability Assessment in the Tox21 HEK293 Progesterone Receptor (PR) Agonism Beta-lactamase Follow-Up Assay (AID 2283935; active = hit-call score of the fitted dose curve at least 0.9, where 1 is the maximum;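 also: signal loss means lower viability so actives are cytotoxic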)
Method in brief: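 HEK293T PR-UAS-bla, 3,000 cells/well, 2% CS-FBS; 6 hr pre-incubation; cpd in DMSO, 16 hr 37C; LiveBLAzer 2 hr RT, then CellTiter-Glo 30 min RT, luminescence. Decrease = lost viability.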

[4] = TOX21_PR_BLA_Followup_Antagonist_viability: Viability Assessment in the Tox21 HEK293 Progesterone Receptor (PR) Antagonism Beta-lactamase Follow-Up Assay (AID 2283936; active = hit-call score of the fitted dose curve at least 0.9, where 1 is the maximum;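 also: hits lower the luminescence signal meaning cytotoxicity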)
Method in brief: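 PR-UAS-bla HEK293T cells (3,000/well, 2% charcoal-stripped FBS) given compound plus R5020 agonist, 16 h at 37C. CellTiter-Glo added after bla read, 30 min at room temperature; luminescence loss indicates cytotoxicity.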

PGR (gene 5241) [5] = target: PGR (gene 5241) (UniProt P06401); experiment: TOX21_PR_LUC_Followup_Agonist: Tox21 HEK293 Progesterone Receptor (PR) Agonism Luciferase Follow-Up Assay (AID 2283937)
Method in brief: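 Cells: HEK293-PR-A-luc, 3,000/well, 10% charcoal-stripped FBS assay medium. Compound added after 5 h; 16 h, 37C, 0% CO2. ONE-Glo luciferase, luminescence. Positive fit vs DMSO.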

PGR (gene 5241) [6] = target: PGR (gene 5241) (UniProt P06401); experiment: TOX21_PR_LUC_Followup_Antagonist: Tox21 HEK293 Progesterone Receptor (PR) Antagonism Luciferase Follow-Up Assay (AID 2283938; active = hit-call score of the fitted dose curve at least 0.9, where 1 is the maximum;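 also: curve fitted upward as signal gain over DMSO baseline despite antagonist label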)
Method in brief: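 HEK293-PR-A-luc cells were precultured 5 days in medium with 10% charcoal-stripped FBS, seeded 3,000/well, then exposed to compounds in DMSO for 16 h at 37C. Luciferase was read by ONE-Glo luminescence after 30 min at room temperature.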

[7] = TOX21_PR_LUC_Followup_Agonist_viability: Viability Assessment in the Tox21 HEK293 Progesterone Receptor (PR) Agonism Luciferase Follow-Up Assay (AID 2283941; active = hit-call score of the fitted dose curve at least 0.9, where 1 is the maximum;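 also: loss of signal means cytotoxicity so actives lower viability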)
Method in brief: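 Cells were kept 5 days in charcoal-stripped serum medium before plating HEK293-PR-A-luc at 3,000 cells/well. After 5 h they received DMSO-dissolved compound and incubated 16 h at 37C. Viability was taken from CellTiter-Glo ATP luminescence.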

[8] = CCTE_Harrill_HTTr_Viability_MCF7: CCTE's 6-hour Cell Viability Assessment for the High-Throughput Transcriptomics (HTTr) Platform, in MCF-7 cells cultured in DMEM + 10% fetal bovine serum, Harrill Lab (AID 2284010)
Method in brief: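 Cells were dosed with chemicals in an eight-point dilution series, imaged 6 hours later for propidium iodide uptake, and the endpoint was analyzed by bidirectional fitting against DMSO as negative control.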

[9] = CCTE_Harrill_HTTr_Apoptosis_MCF7: CCTE's 6-hour Apoptosis Assessment for the High-Throughput Transcriptomics (HTTr) Platform, in MCF-7 cells cultured in DMEM + 10% fetal bovine serum, Harrill Lab (AID 2284011)
Method in brief: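 MCF-7 cells in DMEM + 10% fetal bovine serum were exposed to chemicals for 6 hours over an eight-point dilution series. Caspase-3/7 activation was imaged by high content imaging with CellEvent Caspase 3/7 Green; bidirectional fitting used DMSO as baseline.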

[10] = CCTE_Harrill_HTTr_CellCount_MCF7: CCTE's Cell Proliferation Assessment for the High-Throughput Transcriptomics (HTTr) Platform, Harrill Lab (AID 2284012; active = hit-call score of the fitted dose curve at least 0.9, where 1 is the maximum;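 also: count of Hoechst-stained nuclei per well by high-content imaging in MCF-7 cells; cells exposed to compound for six hours; intended direction is loss of nuclei count meaning fewer cells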)
Method in brief: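 Chemicals in eight-point dilution series are added to MCF-7 cells for six hours, nuclei are stained with Hoechst and imaged, and per-well nuclei counts are fitted in both directions relative to DMSO controls.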

PGR (gene 5241), sequence (P06401 whole entry, looked up): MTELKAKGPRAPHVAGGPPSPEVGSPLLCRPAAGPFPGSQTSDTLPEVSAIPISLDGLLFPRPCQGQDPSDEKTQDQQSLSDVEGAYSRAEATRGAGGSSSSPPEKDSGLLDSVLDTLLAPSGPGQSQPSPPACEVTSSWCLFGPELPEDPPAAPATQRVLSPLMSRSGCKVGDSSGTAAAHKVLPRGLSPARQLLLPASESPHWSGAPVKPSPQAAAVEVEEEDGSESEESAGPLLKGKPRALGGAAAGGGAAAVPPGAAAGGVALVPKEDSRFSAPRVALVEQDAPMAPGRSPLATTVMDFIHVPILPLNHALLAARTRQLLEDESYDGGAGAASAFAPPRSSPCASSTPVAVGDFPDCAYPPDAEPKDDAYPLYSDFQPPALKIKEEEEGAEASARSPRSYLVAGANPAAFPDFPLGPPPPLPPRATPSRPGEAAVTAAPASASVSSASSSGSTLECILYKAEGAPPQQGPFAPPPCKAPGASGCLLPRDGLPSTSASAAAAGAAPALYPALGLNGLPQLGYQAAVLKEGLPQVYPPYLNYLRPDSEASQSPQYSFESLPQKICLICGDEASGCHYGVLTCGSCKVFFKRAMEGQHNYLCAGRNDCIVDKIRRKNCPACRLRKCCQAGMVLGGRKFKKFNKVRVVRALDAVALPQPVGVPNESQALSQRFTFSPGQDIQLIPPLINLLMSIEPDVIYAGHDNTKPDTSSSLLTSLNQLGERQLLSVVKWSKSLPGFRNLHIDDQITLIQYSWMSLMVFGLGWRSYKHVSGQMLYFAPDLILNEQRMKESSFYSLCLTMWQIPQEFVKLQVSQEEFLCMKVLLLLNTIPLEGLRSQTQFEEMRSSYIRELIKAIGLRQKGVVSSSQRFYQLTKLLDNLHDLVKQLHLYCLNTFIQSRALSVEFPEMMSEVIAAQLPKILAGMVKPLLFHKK

Question: Which results are given for `CC(=O)O[C@H]1CC[C@@]2(C)C(=CC[C@@H]3[C@@H]2CC[C@]2(C)C(C(C)=O)=CC[C@@H]32)C1`?
Answer: outcome (PGR (gene 5241) [1]): inactive; AC50 (PGR (gene 5241) [2]): 10 µM (active); outcome [3]: inactive; outcome [4]: inactive; outcome (PGR (gene 5241) [5]): inactive; AC50 (PGR (gene 5241) [6]): 9.14 µM (active); outcome [7]: inactive

Question: What does the source list for `C=O.C=O.C=O.C=O.C=O.[Fe]`?
Answer: outcome [8]: inactive; outcome [9]: inactive

Question: With `O=c1ccc2ccc(O)cc2o1` as the compound, how does the outcome [8] read?
Answer: inactive

Question: What about the outcome [9] of the same compound?
Answer: inactive

Question: And the outcome [10]?
Answer: inactive

Question: Which outcome [8] does the source give for `CCCCN1C(=O)c2ccccc2C1=O` here?
Answer: inactive

Question: And the outcome [9]?
Answer: inactive

Question: With `COc1c2occc2c(OC)c2c(=O)cc(C)oc12` as the compound, how does the outcome [8] read?
Answer: inactive

Question: And the outcome [9]?
Answer: inactive

Question: What about the outcome [10] of the same compound?
Answer: inactive

Question: Which outcome [8] does the source give for `NCCNCCNCCNCCN` here?
Answer: inactive

Question: And the outcome [9]?
Answer: inactive

Question: What about the outcome [10] of the same compound?
Answer: inactive

Question: Which outcome [8] does the source give for `Nc1c(S(=O)(=O)O)cc(Nc2ccccc2)c2c1C(=O)c1ccccc1C2=O` here?
Answer: inactive

Question: What about the outcome [9] of the same compound?
Answer: inactive

Question: What about the outcome [10] of the same compound?
Answer: inactive

Question: Which outcome [8] does the source give for `CCCCCCCCOC(=O)c1ccccc1C(=O)O` here?
Answer: inactive

Question: What about the outcome [9] of the same compound?
Answer: inactive

Question: What about the outcome [10] of the same compound?
Answer: inactive

Question: Which outcome [8] does the source give for `NC[C@H](O)c1ccc(O)c(O)c1` here?
Answer: inactive

Question: What about the outcome [9] of the same compound?
Answer: inactive

Question: And the outcome [10]?
Answer: inactive

Question: For `CC1CN(c2cc3c(cc2F)c(=O)c(C(=O)O)cn3-c2ccc(F)cc2F)CCN1` (centres undefined), which outcome [8] is on record?
Answer: inactive

Question: And the outcome [9]?
Answer: inactive

Question: What about the outcome [10] of the same compound?
Answer: inactive

Question: For `CC1=CC(=O)C(C(C)C)CC1` (centres undefined), which outcome [8] is on record?
Answer: inactive

Question: What about the outcome [9] of the same compound?
Answer: inactive

Question: What about the outcome [10] of the same compound?
Answer: inactive

Question: With `Nc1nc2nc[nH]c2c(=O)[nH]1` as the compound, how does the outcome [8] read?
Answer: inactive

Question: What about the outcome [9] of the same compound?
Answer: inactive

Question: What about the outcome [10] of the same compound?
Answer: inactive

Question: What does the source list for `CCOc1ccc2ccccc2c1`?
Answer: outcome [8]: inactive; outcome [9]: inactive; outcome [10]: inactive

Question: With `O=CO` as the compound, how does the outcome [8] read?
Answer: inactive

Question: What about the outcome [9] of the same compound?
Answer: inactive

Question: Which outcome [8] does the source give for `CC(=O)C(=NNc1ccc(-c2ccc(NN=C(C(C)=O)C(=O)Nc3ccc(C)cc3C)c(Cl)c2)cc1Cl)C(=O)Nc1ccc(C)cc1C` here?
Answer: inactive

Question: What about the outcome [9] of the same compound?
Answer: inactive

Question: What about the outcome [10] of the same compound?
Answer: inactive

Question: With `CCCCOC(=O)/C=C/C(=O)OCCCC` as the compound, how does the outcome [8] read?
Answer: inactive

Question: What about the outcome [9] of the same compound?
Answer: inactive

Question: What does the source list for `CCCCCC1=C(C)CCC1=O`?
Answer: outcome [8]: inactive; outcome [9]: inactive; outcome [10]: inactive

Question: With `CN1[C@@H]2CC[C@H]1CC(OC(=O)C(CO)c1ccccc1)C2` (some centres undefined) as the compound, how does the outcome [8] read?
Answer: inactive

Question: And the outcome [9]?
Answer: inactive

Question: And the outcome [10]?
Answer: inactive

Question: With `Cc1cc(N=Nc2c(O)ccc3ccccc23)c(S(=O)(=O)O)cc1Cl` as the compound, how does the outcome [8] read?
Answer: inactive

Question: And the outcome [9]?
Answer: inactive

Question: And the outcome [10]?
Answer: inactive

Question: With `C=C1CCC2CC1C2(C)C` (centres undefined) as the compound, how does the outcome [8] read?
Answer: inactive

Question: And the outcome [9]?
Answer: inactive

Question: What about the outcome [10] of the same compound?
Answer: inactive

Question: Which outcome [8] does the source give for `CCCCCCCCCCCCCCCC=O` here?
Answer: inactive

Question: What about the outcome [9] of the same compound?
Answer: inactive

Question: What about the outcome [10] of the same compound?
Answer: inactive

Question: With `O=C[C@H](O)[C@@H](O)[C@@H](O)CO` as the compound, how does the outcome [8] read?
Answer: inactive

Question: What about the outcome [9] of the same compound?
Answer: inactive

Question: And the outcome [10]?
Answer: inactive

Question: With `O=C(O)c1ccccc1C(=O)OC1CCCCC1` as the compound, how does the outcome [8] read?
Answer: inactive

Question: And the outcome [9]?
Answer: inactive

Question: And the outcome [10]?
Answer: inactive
